Source: PubChem BioAssay (NCATS)
Inconclusive results are not listed. Unmarked numbers belong to inactive results. Calls of active or inactive are those of the source. The call rests on the fitted dose curve; in most records, active means well fitted curve in the direction sought with a large enough effect; inconclusive means small, poorly fitted or top-dose-only effect, or another doubt; inactive means no such curve, though single readings can be large; an effect the other way counts as inactive or inconclusive.

Experiment: NS1 protein of Zika virus - qHTS assay to identify small molecule inhibitors in human HEK 293 cells (AID 1347053);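 further: plate controls were infected untreated cells for no effect and uninfected cells for full effect; nearly all actives have a fitted effect of over 55% in size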
Details: HEK293 ZIKV MR766 infection, NS1 TR-FRET, 24 h; series mostly up to 46.1 µM; activity change, negative = inhibition: at the top concentration
Outline: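 HEK 293 cells, seeded 20 h at 37 C, were pretreated with compound 1 h, then infected with ZIKV MR766 (MOI = 0.5) for 24 h. NS1 was read by TR-FRET with two anti-NS1 antibodies, normalized to uninfected and infected wells.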

Row | Structure (SMILES) | activity change, negative = inhibition
1 | CCCOC(=O)c1ccc(O)cc1 | 10.7% [at 92.8 µM]
2 | O=C(O)Cc1cccc(-c2cc(CCCCCCc3ccc(O[C@H]4O[C@H](CO)[C@@H](O)[C@H](O)[C@@H]4O)c(-c4cccc(CC(=O)O)c4)c3)ccc2O[C@H]2O[C@H](CO)[C@@H](O)[C@H](O)[C@@H]2O)c1 | -8.2% [at 0.593 µM]
3 | O=C(O)/C=C\C(=O)O | 8.37%
4 | CC(C(=O)O)c1ccc2c(c1)[nH]c1ccc(Cl)cc12 (stereo not drawn) | -16.2%
5 | COc1ccc(-c2cc(=S)ss2)cc1 | 7.96%
6 | O=C(CCN1CCN(CCO)CC1)N1c2ccccc2Sc2ccc(C(F)(F)F)cc21 | -0.0907%
7 | c1ccc2sc(SN3CCOCC3)nc2c1 | -0.633%
8 | O=C(OCc1ccccc1)c1ccccc1 | 2.76%
9 | Nc1c(CC(=O)O)cccc1C(=O)c1ccc(Br)cc1 | 3.04%
10 | CC(=O)c1ccc(OCC(=O)N2CCCCC2)cc1 | -5.84%
11 | CNC(=O)c1c(I)c(NC(=O)CCCCC(=O)Nc2c(I)c(C(=O)O)c(I)c(C(=O)NC)c2I)c(I)c(C(=O)O)c1I | -0.24%
12 | O=C(O)c1cc(O)c(O)c(O)c1 | -1.98%
13 | C=CCCCCCCCCC(=O)O | 8.2%
14 | Cc1ccc(C(=O)c2ccc(CC(=O)O)n2C)cc1 | 0.068%
15 | Nc1cc(-c2ccncc2)c[nH]c1=O | 3.19%
16 | Nc1nc2ccc([N+](=O)[O-])cc2s1 | -5.8% [at 92.8 µM]
17 | COc1ccnc2c1CCCCC2S(=O)c1nc2ccccc2[nH]1 (stereo not drawn) | 16.4%
18 | N=C(N)N | -3.56%
19 | O=Cc1ccc(O)c(O)c1O | 4.88%
20 | CCCCCCCC/C=C/C(=O)O | 14.1%

Row | Structure (SMILES) | activity change, negative = inhibition
21 | Nc1ccc(C(=O)O)c(O)c1 | 0.873%
22 | CC1(C)S[C@@H]2[C@H](NC(=O)[C@H](N)c3ccccc3)C(=O)N2[C@H]1C(=O)O | -1.9%
23 | CN(C)[C@@H]1C(=O)C(C(=O)NCN2CCCC2)=C(O)[C@@]2(O)C(=O)C3=C(O)c4c(O)cccc4[C@@](C)(O)C3C[C@@H]12 (stereo partly drawn) | 12.4%
24 | CCCCCCCCCCCCOCCO | 2.17%
25 | CC(=O)SCC(CC(=O)c1ccc(C)cc1)C(=O)O (stereo not drawn) | 4.13%
26 | O=C(O)c1ccccc1Nc1cccc(C(F)(F)F)c1 | 1.13%
27 | CCOc1ccc2nc(S(N)(=O)=O)sc2c1 | -19.9%
28 | CCCSc1ccc2nc(NC(=O)OC)[nH]c2c1 | 37.1%
29 | Cc1c(Nc2ncccc2C(=O)O)cccc1C(F)(F)F | 22.5%
30 | O=C(/C=C/c1ccccc1)NCCO | -6.06%
31 | CCCCCCOc1ccccc1C(N)=O | -16.1%
32 | CCOC(=O)c1ccccc1O | -6.06%
33 | COc1cc2c3cc1Oc1cc(ccc1O)C[C@@H]1c4c(cc(OC)c(O)c4Oc4ccc(cc4)C[C@@H]3N(C)CC2)CC[N+]1(C)C | -1.97%
34 | O=C(O)Cc1ccc2c(c1)C(=O)c1ccccc1CO2 | -3.07%
35 | Cc1c(N)c(=O)n(-c2ccccc2)n1C | -15.3%
36 | Clc1ccccc1-c1nc(-c2ccncc2)no1 | 4.96%
37 | CC(C)(C)c1nnc(NS(=O)(=O)c2ccc(N)cc2)s1 | -0.153%
38 | CN1CCN(c2cc3c(nn2)Oc2ccccc2N3C)CC1 | -2.67% [at 20.1 µM]
39 | CC(C)OC(=O)c1cc(C(=O)OC(C)C)cc([N+](=O)[O-])c1 | 0.219% [at 92.8 µM]

Experiment: qHTS of pediatric cancer cell lines to identify multiple opportunities for drug repurposing: Primary screen for TC32 cells (AID 1347089); further: nearly all actives have a fitted effect of over 60% in size; further: potency means the concentration at half of the fitted maximal effect; on activity change, negative = cytotoxic: on the % scale 0 is the no-effect control and ±100 the full control effect
Details: TC32 Ewing sarcoma viability, CellTiter-Glo luminescence, 48 h; series mostly up to 45.8 µM; activity change, negative = cytotoxic: at the top concentration
Outline: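 In the primary qHTS, MIPE compounds were tested at 11 concentrations (0.78 nM to 46 µM) and NPC compounds at 8 (0.59 nM to 46 µM) on TC32 cells for 48 h. CellTiter-Glo luminescence gave viability.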

Row | Structure (SMILES) | activity change, negative = cytotoxic | Potency
40 | CCCOC(=O)c1ccc(O)cc1 | 14% [at 92.2 µM] | –
41 | O=C(O)Cc1cccc(-c2cc(CCCCCCc3ccc(O[C@H]4O[C@H](CO)[C@@H](O)[C@H](O)[C@@H]4O)c(-c4cccc(CC(=O)O)c4)c3)ccc2O[C@H]2O[C@H](CO)[C@@H](O)[C@H](O)[C@@H]2O)c1 | 14.4% [at 0.594 µM] | –
42 | O=C(O)/C=C\C(=O)O | 3.28% | –
43 | CC(C(=O)O)c1ccc2c(c1)[nH]c1ccc(Cl)cc12 (stereo not drawn) | 1.43% | –
44 | COc1ccc(-c2cc(=S)ss2)cc1 | 8.38% | –
45 | O=C(CCN1CCN(CCO)CC1)N1c2ccccc2Sc2ccc(C(F)(F)F)cc21 | 6% | –
46 | c1ccc2sc(SN3CCOCC3)nc2c1 | 4.88% | –
47 | O=C(OCc1ccccc1)c1ccccc1 | 0.474% | –
48 | Nc1c(CC(=O)O)cccc1C(=O)c1ccc(Br)cc1 | 6.15% | –
49 | CC(=O)c1ccc(OCC(=O)N2CCCCC2)cc1 | 8.5% | –
50 | CNC(=O)c1c(I)c(NC(=O)CCCCC(=O)Nc2c(I)c(C(=O)O)c(I)c(C(=O)NC)c2I)c(I)c(C(=O)O)c1I | -8.61% | –
51 | O=C(O)c1cc(O)c(O)c(O)c1 | 4.83% | –
52 | C=CCCCCCCCCC(=O)O | 6.53% | –
53 | Cc1ccc(C(=O)c2ccc(CC(=O)O)n2C)cc1 | 8.75% | –
54 | Nc1cc(-c2ccncc2)c[nH]c1=O | -0.957% | –
55 | Nc1nc2ccc([N+](=O)[O-])cc2s1 | 2.08% [at 92.2 µM] | –
56 | COc1ccnc2c1CCCCC2S(=O)c1nc2ccccc2[nH]1 (stereo not drawn) | -0.202% | –
57 | N=C(N)N | 14.8% | –
58 | O=Cc1ccc(O)c(O)c1O | 4.97% | –
59 | CCCCCCCC/C=C/C(=O)O | 5.37% | –

Row | Structure (SMILES) | activity change, negative = cytotoxic | Potency
60 | Nc1ccc(C(=O)O)c(O)c1 | 3.61% | –
61 | CC1(C)S[C@@H]2[C@H](NC(=O)[C@H](N)c3ccccc3)C(=O)N2[C@H]1C(=O)O | -1.01% | –
62 | CN(C)[C@@H]1C(=O)C(C(=O)NCN2CCCC2)=C(O)[C@@]2(O)C(=O)C3=C(O)c4c(O)cccc4[C@@](C)(O)C3C[C@@H]12 (stereo partly drawn) | 3% | –
63 | CCCCCCCCCCCCOCCO | 3.81% | –
64 | CC(=O)SCC(CC(=O)c1ccc(C)cc1)C(=O)O (stereo not drawn) | 6.41% | –
65 | O=C(O)c1ccccc1Nc1cccc(C(F)(F)F)c1 | 16.3% | –
66 | CCOc1ccc2nc(S(N)(=O)=O)sc2c1 | -5.93% | –
67 | CCCSc1ccc2nc(NC(=O)OC)[nH]c2c1 | – | 938 nM (active)
68 | Cc1c(Nc2ncccc2C(=O)O)cccc1C(F)(F)F | 2.22% | –
69 | O=C(/C=C/c1ccccc1)NCCO | 6.9% | –
70 | CCCCCCOc1ccccc1C(N)=O | 5.86% | –
71 | CCOC(=O)c1ccccc1O | 12.4% | –
72 | COc1cc2c3cc1Oc1cc(ccc1O)C[C@@H]1c4c(cc(OC)c(O)c4Oc4ccc(cc4)C[C@@H]3N(C)CC2)CC[N+]1(C)C | -9.49% | –
73 | O=C(O)Cc1ccc2c(c1)C(=O)c1ccccc1CO2 | 8.09% | –
74 | Cc1c(N)c(=O)n(-c2ccccc2)n1C | -4.43% | –
75 | Clc1ccccc1-c1nc(-c2ccncc2)no1 | 8.5% | –
76 | CC(C)(C)c1nnc(NS(=O)(=O)c2ccc(N)cc2)s1 | 4.37% | –
77 | CN1CCN(c2cc3c(nn2)Oc2ccccc2N3C)CC1 | 7.93% [at 16 µM] | –
78 | CC(C)OC(=O)c1cc(C(=O)OC(C)C)cc([N+](=O)[O-])c1 | 8.79% [at 92.2 µM] | –
